In the library only some 28% were active in any assay of this set; here they are far more common.
CYP2C9 inhib – human CYP2C9 inhibition; P11712; inhibition, % at 5 µM; AID 777; 20% of 96,000 active; CYP2C9 Supersomes, luciferin-H conversion, luminescence;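 active = blocking of liver enzyme CYP2C9 beyond about 50% at 5 µM, limit read from the data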
Mac1 fbg inh – blocks human CD11b/CD18 adhesion to fibrinogen; P05107+P11215; K562 CD11b/CD18 adhesion to fibrinogen, ATPlite luminescence; Mn2+ added to activate the integrin; inhibition, % at 10 µM; 0.54% of 93,000 active; AID 1497;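 active = primary inhibition of 50% or more at 10 µM, then 40% or more on retest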
Target sequence (P05107 whole entry, looked up, other chains not shown): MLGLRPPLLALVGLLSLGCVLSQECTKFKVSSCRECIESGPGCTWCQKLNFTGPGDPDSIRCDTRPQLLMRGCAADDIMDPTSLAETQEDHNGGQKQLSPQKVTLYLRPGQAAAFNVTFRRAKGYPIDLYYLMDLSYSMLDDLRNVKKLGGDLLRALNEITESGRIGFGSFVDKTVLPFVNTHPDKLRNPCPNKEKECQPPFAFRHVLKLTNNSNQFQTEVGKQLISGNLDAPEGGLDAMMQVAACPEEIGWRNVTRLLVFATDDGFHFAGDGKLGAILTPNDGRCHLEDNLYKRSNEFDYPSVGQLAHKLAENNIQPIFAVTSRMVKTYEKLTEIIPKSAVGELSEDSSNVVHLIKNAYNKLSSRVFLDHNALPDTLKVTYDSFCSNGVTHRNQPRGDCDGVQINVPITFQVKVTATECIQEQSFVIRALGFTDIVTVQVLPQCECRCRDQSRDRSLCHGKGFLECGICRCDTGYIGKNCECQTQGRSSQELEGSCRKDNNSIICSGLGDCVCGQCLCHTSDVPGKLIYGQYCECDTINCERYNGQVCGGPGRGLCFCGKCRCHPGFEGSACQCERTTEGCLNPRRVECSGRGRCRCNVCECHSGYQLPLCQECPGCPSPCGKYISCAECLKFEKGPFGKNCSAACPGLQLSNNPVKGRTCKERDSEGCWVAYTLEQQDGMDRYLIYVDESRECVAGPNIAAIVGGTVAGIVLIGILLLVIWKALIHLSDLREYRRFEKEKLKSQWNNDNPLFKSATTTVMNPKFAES
CD11b adhes enh – enhancers of human CD11b/CD18 binding to fibrinogen. P05107+P11215. K562 CD11b/CD18 adhesion to fibrinogen, ATPlite luminescence. activation, % at 10 µM. 0.07% of 93,000 active;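 active = 10 µM primary screen giving 50% or more activity, confirmed by 40% or more on retest at that dose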
CYP2C9 act – increases human cytochrome P450 2C9 activity. P11712. recombinant CYP2C9, luciferin-H conversion, luminescence; active compounds read high; factor 1 = untreated enzyme, 0 = blocked. activation factor at 5 µM. 1.4% of 96,000 active;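 active = activation factor of 2 or more for CYP2C9 at a 5 µM dose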
CYP2C19 inhib – blocks human cytochrome P450 2C19; 21% of 96,000 active; inhibition, % at 5 µM; P33261; CYP2C19 Supersomes, luciferin-H EGE luminescence, 30 min;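 active = CYP2C19 inhibition above a set limit at 5 µM in the primary screen, cut at about 50% in these data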
CYP2C19 activ – activators of human cytochrome P450 2C19. AID 1025. recombinant CYP2C19, luciferin-H EGE luminescence; active compounds read high; 0 = fully inhibited enzyme, 1 = untreated enzyme. P33261. 96,000 tested, under 10 active. activation factor at 5 µM;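 active = activation factor of at least 2 at 5 µM in the primary screen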
A number is an active result; . = inactive; / = no result shown.

SMILES	CYP2C9 inhib	Mac1 fbg inh	CD11b adhes enh	CYP2C9 act	CYP2C19 inhib	CYP2C19 activ
Cc1cc(S(=O)(=O)NCC(C)C)ccc1OCC(=O)NCc1ccccn1	.	.	.	.	.	.
O=C(CSc1ncc(-c2ccc(F)cc2)[nH]1)Nc1cccc(O)c1	.	.	.	.	50.7	.
Cc1ccc(-c2nnc(SCC(=O)Nc3ccc(S(=O)(=O)N4CCCCCC4)cc3)o2)cc1	.	.	.	.	.	.
COc1ccc2nc(C)cc(SCC(=O)NNC(=O)COc3ccccc3)c2c1	.	/	/	.	.	.
Cc1ccc(-c2nc3cccnc3o2)cc1NC(=O)COc1ccc(Cl)cc1C	64	.	.	.	.	.
O=C(Nc1ccccc1-c1nnn(CC(=O)N2CCCc3ccccc32)n1)c1ccco1	90	.	.	.	54	.
N#Cc1cnn(Cc2ccccc2)c1N	.	.	.	.	.	.
COc1ccc(CN2CCNC(=O)C2CC(=O)O)c(OC)c1 (configuration not stated)	.	.	.	.	.	.
COC(=O)Cc1cnc(NC(=O)C2C3CCC(C3)C2C(=O)O)s1 (configuration not stated)	.	.	.	.	.	.
CCCNC(=O)c1ccc(CNc2c(N3CCC(C(=O)OCC)CC3)c(=O)c2=O)cc1	.	.	.	.	.	.
Cn1c(=O)n(C)c2cc(NC(=O)CCl)ccc21	.	.	.	.	.	.
Cc1cc(C)c(C#N)c(SCC(=O)NC2CC2)n1	.	.	.	.	.	.
COC(=O)c1ccc(N2CCC(C)CC2)c(N)c1	.	.	.	.	60	.
Cc1cc(C)nc(SCc2nnc(SCC(=O)NCc3ccco3)n2-c2ccccc2)n1	60	.	.	.	.	.
O=C(O)COc1ccc2c(c1)OCCO2	.	.	.	.	.	.
CCNC(=O)CN(Cc1ccccc1)S(=O)(=O)c1ccccc1	.	.	.	.	.	.
O=C(CSC1=NC(=O)C(Cc2ccccc2)C(=O)N1)NC1CCCCC1 (configuration not stated)	.	.	.	.	.	.
CCCOc1ccc2ccccc2c1/C=N/n1cnnc1	57	.	.	.	60	.
COc1ccccc1N1CCN(C(=O)CSc2nnc3n2C(C)(C)Cc2ccccc2-3)CC1	.	.	.	.	92	.
O=C(CSc1nnnn1-c1cccc2c1CCCC2)NC1CCCC1	.	/	/	3	.	.
C=CCc1c(OC)ccc2ccc(=O)oc12	.	.	.	2.2	56.9	.
Cc1ccccc1-n1nc2c(c1NC(=O)c1ccc(Br)o1)CSC2	56.8	.	.	.	.	.
CCOc1ccc(S(=O)(=O)N2CCN(C(=O)c3cccn3C)CC2)cc1	.	.	.	.	63.5	.
CCOC(=O)CC1=CC(C)(CC(=O)OCC)C(C#N)(C#N)C(N)=C1C#N (configuration not stated)	79	.	.	.	.	.
O=C(CSc1nc2ccc([N+](=O)[O-])cc2[nH]1)c1ccc2ccccc2c1	54.4	/	/	.	.	.
SMILES	CYP2C9 inhib	Mac1 fbg inh	CD11b adhes enh	CYP2C9 act	CYP2C19 inhib	CYP2C19 activ
Cc1ccc(S(=O)(=O)n2nc(C)cc2C)cc1	.	.	.	.	.	.
COc1ccccc1N1CCN(C(c2ccc(Cl)cc2)c2nnnn2C(C)(C)C)CC1 (configuration not stated)	86.9	.	.	.	89.0	.
COc1ccc(N2CCN(C(=O)c3ccc(NS(=O)(=O)c4cccc(F)c4)cc3)CC2)cc1	90	.	.	.	.	.
Cc1ccc2cc(/C=N/NC(=O)CN3CCOCC3)c(Cl)nc2c1	.	.	.	.	.	.
CN=CC1=C(O)CC(C)(C)CC1=O	.	.	.	.	.	.
COc1cccc(-n2nnnc2SCC(=O)Nc2cccc(NC(C)=O)c2)c1	50.5	.	.	.	.	.
Cc1ccc2[nH]c3c(c2c1)CN(C(=O)CN1CCSCC1)CC3	.	.	.	.	51	.
COc1ccc2c(CC(=O)NCc3ccc4c(c3)OCO4)coc2c1	89	.	.	.	96	.
Cc1ccccc1NC(=O)CN1C(=O)NC2(CCCCC2)C1=O	.	.	.	.	.	.
